Experimental data reported in the supplement of paper PMC12045047.
Where a name gives a salt, the structure may show the parent alone. Unmarked numbers belong to inactive results.

Tested on: primary human airway basal cells (HBEC, luciferase-transduced)
Assay: proliferation (luciferase bioluminescence) Z score relative to plate mean; higher = more proliferation / more cells, active = 1.96 or more
Settings: donor: 1, library: ENZO Libraries, 4 days
Experimental: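 Primary human bronchial epithelial (airway basal) cells from two donors, lentivirally transduced with pHIV-Luc-ZsGreen, were seeded at 2000 cells/well in 384-well plates in FAD medium with ENZO or Prestwick library compounds and cultured for 4 days. Luciferin was then added and bioluminescence was read as a measure of cell number. Relative light units were converted to Z scores against the plate, and the mean of triplicate wells is reported.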

Structure (SMILES)	proliferation (0.5 µM)	proliferation (5 µM)
O=C1Nc2ccc(I)cc2/C1=C/c1cc(Br)c(O)c(Br)c1	-0.115	-0.66
CC(C)C[C@H](NC(=O)N[C@H](C(=O)N[C@@H](CCC(N)=O)C(=O)N[C@@H](C)C=O)[C@@H]1CCNC(=N)N1)C(=O)O [Elastatinal]	-0.455	-0.0211
O=C1Cc2c([nH]c3ccc(Br)cc23)-c2ccccc2N1 [Kenpaullone]	3.89 (active)	-0.683
N#C/C(=C\c1ccc(O)c(O)c1)C(=O)NCc1ccccc1	0.366	-0.179
CCCC[C@@H](C=O)NC(=O)[C@H](CC(C)C)NC(=O)OCc1ccccc1 [Calpeptin]	-0.319	0.152
O=C(O)c1ccnc(C(=O)O)c1 [24-Pyridinedicarboxylic Acid]	0.171	-0.194
CC1(C)C[C@@H]1C(=O)N/C(=C\CCCCSC[C@H](N)C(=O)O)C(=O)O [Cilastatin]	-0.499	-0.038
Nc1ncn([C@H]2C[C@H](O)[C@@H](CO)O2)c(=O)n1 [5-Aza-2'-deoxycytidine]	-0.383	-0.302
CCOC(=O)[C@H](CCc1ccccc1)N[C@@H](C)C(=O)N1CCC[C@H]1C(=O)O [Enalapril]	-0.154	-0.126
O=C(c1ccc(Cl)cc1Cl)n1nnc2ccccc21	-0.0821	0.316
NC(=O)c1cccc(-c2cccc(OC(=O)NC3CCCCC3)c2)c1	0.0752	0.55
CC(C)CCNC(=O)[C@H](CC(C)C)NC(=O)[C@H]1O[C@@H]1C(=O)O	-0.298	-0.117
NC(N)=NCCC[C@H](NC(=O)[C@@H]1CCCN1C(=O)[C@H](N)Cc1ccccc1)C(=O)CCl	0.533	-0.142
CC(C)n1cnc2c(NCc3ccccc3)nc(NCCO)nc21 [N9-isopropyl-olomoucine]	-0.31	-0.285
CC(C)C[C@H](NC(=O)[C@@H](O)[C@H](N)Cc1ccccc1)C(=O)O	-0.66	-0.519
CC(C)C[C@H](NP(=O)(O)O[C@@H]1O[C@@H](C)[C@H](O)[C@@H](O)[C@H]1O)C(=O)N[C@@H](Cc1c[nH]c2ccccc12)C(=O)O [Phosphoramidon]	-0.109	0.079
O=C(O)c1cc(N(Cc2ccccc2O)Cc2cc(O)ccc2O)ccc1O [Lavendustin A]	-0.351	-0.457
COCc1cc(O)c(O)c(O)c1-c1c(COC)cc(O)c(O)c1O	-0.578	-0.416
O=C(CCCCCCC(=O)NO)NO [Suberoyl bis-hydroxamic acid]	0.147	-0.101
CCCCCCCCCC(=O)N[C@@H](CCCN=C(N)N)C(=O)N[C@H](C(=O)N[C@@H](CCCCN)C(=O)N[C@@H](CCCN=C(N)N)C(=O)CCl)C(C)C	0.21	0.0695
Nc1ccccc1NC(=O)CCCCCCC(=O)Nc1ccccc1	0.133	0.0632
CC(C)C(=O)SCCCCCCC(=O)Nc1nc(-c2ccccc2)cs1	0.111	0.205
CCCC[C@@H](C=O)NC(=O)OC(C)(C)C	0.474	-0.0416

Structure (SMILES)	proliferation (0.5 µM)	proliferation (5 µM)
CCCCCCCCCCCCC/C=C/[C@@H](O)[C@@H](N)CO [D-erythro-Sphingosine]	-0.0291	0.187
NCCCC[C@H](N[C@@H](CCc1ccccc1)C(=O)O)C(=O)N1CCC[C@H]1C(=O)O [Lisinopril]	-0.405	0.0284
CCOC(=O)c1ccc(OC(=O)CCCCCNC(=N)N)cc1 [Gabexate mesylate]	-0.301	0.0316
O=C(CCCN1C(=O)c2cccc3cccc(c23)C1=O)NO [Nullscript]	0.202	-0.00941
N[C@H](C(=O)O)[C@@H]1CC(Cl)=NO1 [Acivicin]	-0.75	-1.56
CCN1C(=O)C=CC1=O [N-Ethylmaleimide]	0.0934	-0.247
O=C1Nc2ccccc2/C1=C1/Nc2ccccc2C1=O [Indirubin]	-0.759	-1.2
O=c1cc(N2CCOCC2)oc2c(-c3ccccc3)cccc12	-0.437	-0.857
O=c1ncccn1[C@@H]1O[C@H](CO)[C@@H](O)[C@H]1O [Zebularine]	-0.238	0.0287
CSCCC(C=O)NC(=O)C(CC(C)C)NC(=O)[C@H](CC(C)C)NC(C)=O (stereo not given in full) [Calpain Inhibitor II (ALLM)]	0.241	-0.104
O=C1Nc2ccc([N+](=O)[O-])cc2C1=O [5-Nitroisatin]	0.112	-0.27
C[S+]([O-])c1ccc(-c2nc(-c3ccc(F)cc3)c(-c3ccncc3)[nH]2)cc1 (stereo not given)	0.838	0.0347
CNC(=O)[C@H](Cc1c[nH]c2ccccc12)NC(=O)[C@@H](CC(=O)NO)CC(C)C	-0.298	-0.522
N#C/C(=C\c1ccc(O)c(O)c1)C(N)=O	-0.0866	-0.0854
Cn1cnc2nc(NCCO)nc(NCc3ccccc3)c21 [Iso-olomoucine]	0.048	0.096
C[C@]1(Cn2ccnn2)[C@H](C(=O)O)N2C(=O)C[C@H]2S1(=O)=O [Tazobactam]	0.216	0.201
CC(C)c1cnc(NC(=O)Cc2ccccc2)s1	0.304	0.142
Cc1ccc(C(=O)c2cc(/C=C/C(=O)NO)n(C)c2)cc1	-0.0732	-0.0538
COc1cccc(-c2cc(=O)c3ccccc3o2)c1N	2.9 (active)	2.39 (active)
Oc1ccc(-c2nc(-c3ccc(F)cc3)c(-c3ccncc3)[nH]2)cc1	0.995	0.0853
Oc1ccc(/C=C/c2cc(O)cc(O)c2)cc1 [Resveratrol]	1.08	3.39 (active)
N#CC(=C(/N)Sc1ccccc1N)/C(C#N)=C(/N)Sc1ccccc1N	-1.3	-1.33
